Measurements reported in PubChem BioAssay (NCI).
This is part of a sample that, as a whole, favours compounds with a hit. Of some 83,000 tested, about 20% had one in any assay.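 In brief: 96-well plates, 48 h treatment, single concentration, percent growth endpoint.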 Activity calls are given as the source filed them. How the source made its calls: active means growth percent below 10; inactive means the rest.

Key:
Experiment in all cases: NCI-60 one-dose screen, 48 h (100 = growth as untreated, 0 = no growth, -100 = all killed)
Settings in all cases: 10 µM unless noted
HCT-15 colon = tested on: HCT-15 colon
HT29 colon = tested on: HT29 colon
SNB-75 CNS = tested on: SNB-75 CNS
SNB-19 CNS = tested on: SNB-19 CNS
U251 CNS = tested on: U251 CNS
PC-3 prostate = tested on: PC-3 prostate
SK-MEL-5 melanoma = tested on: SK-MEL-5 melanoma
UACC-62 melanoma = tested on: UACC-62 melanoma
LOX IMVI melanoma = tested on: LOX IMVI melanoma
SK-MEL-28 melanoma = tested on: SK-MEL-28 melanoma
SK-MEL-2 melanoma = tested on: SK-MEL-2 melanoma
EKVX NSCLC = tested on: EKVX NSCLC
SN12C renal = tested on: SN12C renal
UO-31 renal = tested on: UO-31 renal
TK-10 renal = tested on: TK-10 renal
ACHN renal = tested on: ACHN renal
A498 renal = tested on: A498 renal
CCRF-CEM leukemia = tested on: CCRF-CEM leukemia
MOLT-4 leukemia = tested on: MOLT-4 leukemia
CAKI-1 renal = tested on: CAKI-1 renal

Measured: growth

CN(C)CCNC(=O)c1ccc(-c2nc3ccc4[nH]ncc4c3c3c2COCC3)cc1
active: SNB-75 CNS -30.1% | SNB-19 CNS 6.94% | U251 CNS 5.37% | PC-3 prostate 0.378% | SK-MEL-5 melanoma 3.57% | UACC-62 melanoma -24.7% | LOX IMVI melanoma -72.4% | SK-MEL-28 melanoma -6.13% | SK-MEL-2 melanoma -69.7% | SN12C renal 5.07% | A498 renal -60.4% | CCRF-CEM leukemia 2.22% | MOLT-4 leukemia -9.13%
inactive: HCT-15 colon 84.7% | HT29 colon 16.7% | EKVX NSCLC 33.1% | UO-31 renal 82.9% | TK-10 renal 44% | ACHN renal 69.4%

O=C(NCCN1CCCC1)c1ccc(-c2nc3ccc4[nH]ncc4c3c3c2CCCC3)cc1
active: HT29 colon 4.8% | SNB-19 CNS 7.71% | PC-3 prostate 8.15% | SK-MEL-5 melanoma 5.04% | LOX IMVI melanoma -89.6% | SK-MEL-28 melanoma 5.05% | SN12C renal 8.98% | A498 renal -80% | CCRF-CEM leukemia 9% | MOLT-4 leukemia -26%
inactive: HCT-15 colon 26.1% | SNB-75 CNS 33.7% | U251 CNS 10.7% | UACC-62 melanoma 18.4% | SK-MEL-2 melanoma 10.1% | EKVX NSCLC 24% | UO-31 renal 43.3% | TK-10 renal 27.3% | ACHN renal 15.8%

COc1ccccc1-n1cc(C#N)c(N)c1C(=O)c1ccc(Cl)cc1
inactive: HCT-15 colon 36.2% | HT29 colon 52.8% | SNB-75 CNS 62.3% | SNB-19 CNS 69.4% | U251 CNS 91.9% | PC-3 prostate 58% | SK-MEL-5 melanoma 60.1% | UACC-62 melanoma 46.3% | LOX IMVI melanoma 67.9% | SK-MEL-28 melanoma 74.3% | SK-MEL-2 melanoma 78.4% | EKVX NSCLC 86.9% | SN12C renal 90% | UO-31 renal 77.4% | TK-10 renal 107% | ACHN renal 93% | A498 renal 57% | CCRF-CEM leukemia 76.3% | MOLT-4 leukemia 64.2%

O=C(NCCn1ccnc1)c1ccc(-c2nc3ccc4[nH]ncc4c3c3c2CCCC3)cc1
inactive: HCT-15 colon 97.5% | HT29 colon 88.4% | SNB-75 CNS 52.6% | SNB-19 CNS 55.6% | U251 CNS 58.6% | PC-3 prostate 47.6% | SK-MEL-5 melanoma 89.9% | UACC-62 melanoma 28.8% | LOX IMVI melanoma 66.3% | SK-MEL-28 melanoma 62.4% | SK-MEL-2 melanoma 45.3% | EKVX NSCLC 87.6% | SN12C renal 81.6% | UO-31 renal 92.4% | TK-10 renal 77.7% | ACHN renal 88.4% | A498 renal 73.5% | CCRF-CEM leukemia 19.5% | MOLT-4 leukemia 29.1%

C=CCn1c(SCC(=O)Nc2ccc(C(=O)/C=C/c3ccc(Cl)cc3)cc2)nnc1-c1c[nH]c2ccccc12
inactive: HCT-15 colon 62.9% | HT29 colon 88.7% | SNB-75 CNS 93.5% | SNB-19 CNS 76.1% | U251 CNS 76.3% | PC-3 prostate 58.4% | SK-MEL-5 melanoma 42.9% | UACC-62 melanoma 57.4% | SK-MEL-28 melanoma 90.2% | SK-MEL-2 melanoma 88.7% | EKVX NSCLC 56.1% | SN12C renal 71.5% | UO-31 renal 47.8% | TK-10 renal 103% | ACHN renal 77.6% | A498 renal 91.4% | CCRF-CEM leukemia 75.3% | MOLT-4 leukemia 66.4%
active: LOX IMVI melanoma 1.53%

CCC1=Cc2cc(OC)ccc2OC12C=Cc1cc(OC)ccc1O2 (stereo not given)
active: HT29 colon -9.52% | UACC-62 melanoma 4.11% | LOX IMVI melanoma -5.73% | A498 renal 3.41%
inactive: HCT-15 colon 14.7% | SNB-75 CNS 24.5% | SNB-19 CNS 20.8% | U251 CNS 28.7% | PC-3 prostate 31.6% | SK-MEL-5 melanoma 16.8% | SK-MEL-28 melanoma 56.6% | SK-MEL-2 melanoma 52.5% | EKVX NSCLC 46.2% | SN12C renal 34.8% | UO-31 renal 53% | TK-10 renal 100% | ACHN renal 45% | CCRF-CEM leukemia 10.9% | MOLT-4 leukemia 11%

COc1cc(/C=C2\C(=O)Nc3cc(Cl)ccc32)ccc1OCc1ccc(F)cc1
inactive: HCT-15 colon 89% | HT29 colon 105% | SNB-75 CNS 104% | SNB-19 CNS 104% | U251 CNS 111% | PC-3 prostate 87% | SK-MEL-5 melanoma 99% | UACC-62 melanoma 88.8% | LOX IMVI melanoma 93.5% | SK-MEL-28 melanoma 105% | SK-MEL-2 melanoma 99.8% | EKVX NSCLC 76.5% | SN12C renal 95.9% | UO-31 renal 79.8% | TK-10 renal 185% | ACHN renal 93.6% | A498 renal 94.2% | MOLT-4 leukemia 100%

O=C(O)c1ccc(-n2cc(CNc3cc(F)c(F)c(F)c3)c(-c3cccc(F)c3)n2)cc1
inactive: HCT-15 colon 46.8% | HT29 colon 106% | SNB-75 CNS 106% | SNB-19 CNS 97.4% | U251 CNS 93.3% | PC-3 prostate 79.1% | SK-MEL-5 melanoma 67.4% | UACC-62 melanoma 58.2% | LOX IMVI melanoma 104% | SK-MEL-28 melanoma 83.2% | SK-MEL-2 melanoma 79.6% | EKVX NSCLC 65.5% | SN12C renal 91.3% | UO-31 renal 77% | TK-10 renal 128% | ACHN renal 77.4% | A498 renal 99.4% | CCRF-CEM leukemia 92.3% | MOLT-4 leukemia 79.8%

O=C(NNc1nc2cc(F)c(F)cc2n2c(CN3CC4CNCC4C3)ccc12)c1ncccn1 (stereo not given)
active: SK-MEL-5 melanoma -33.8% | UACC-62 melanoma -20.1% | LOX IMVI melanoma 1.73% | SK-MEL-2 melanoma 9.68% | MOLT-4 leukemia -6.62%
inactive: HCT-15 colon 19.8% | HT29 colon 23.5% | SNB-75 CNS 52.1% | SNB-19 CNS 29.9% | U251 CNS 17.3% | PC-3 prostate 17.6% | SK-MEL-28 melanoma 29.3% | EKVX NSCLC 20% | SN12C renal 25.8% | UO-31 renal 13.6% | TK-10 renal 16.2% | ACHN renal 12.7% | A498 renal 18.7%

CN1CCN(Cc2ccc(NC(=O)c3cncc(C#Cc4cnc5ccc(OCC(C)(C)O)nn45)c3)cc2C(F)(F)F)CC1
active: HCT-15 colon -39.2% | HT29 colon -22.7% | SNB-75 CNS -46.1% | SNB-19 CNS -8.47% | U251 CNS -59.3% | PC-3 prostate 2.2% | SK-MEL-5 melanoma -91.8% | UACC-62 melanoma -41.1% | LOX IMVI melanoma -91% | SK-MEL-28 melanoma -38.9% | SK-MEL-2 melanoma -80.4% | EKVX NSCLC -31.2% | SN12C renal 2.45% | UO-31 renal -87.9% | TK-10 renal -18.5% | ACHN renal -33.3% | A498 renal -84.1% | CCRF-CEM leukemia 6.09% | MOLT-4 leukemia 5.42%

Cc1cccc2c3c(sc12)C(c1ccc(Cl)cc1)c1c(nc(CC(=O)Nc2ccccc2)[nH]c1=O)O3 (stereo not given)
inactive: HCT-15 colon 47.5% | HT29 colon 73.6% | SNB-75 CNS 30.8% | SNB-19 CNS 64.5% | U251 CNS 54.2% | PC-3 prostate 43.3% | SK-MEL-5 melanoma 91.7% | UACC-62 melanoma 27% | LOX IMVI melanoma 56.1% | SK-MEL-28 melanoma 56.5% | SK-MEL-2 melanoma 68.4% | EKVX NSCLC 63.7% | SN12C renal 71.9% | UO-31 renal 50.9% | ACHN renal 47.3% | CAKI-1 renal 41.1% | A498 renal 41.5% | CCRF-CEM leukemia 59% | MOLT-4 leukemia 83.4%

O=C1CCC(N2C(=O)c3ccc(NS(=O)(=O)c4ccccc4OC(F)(F)F)cc3C2=O)C(=O)N1 (stereo not given)
active: HCT-15 colon 7.77% | UO-31 renal 3.53% | MOLT-4 leukemia 2.34%
inactive: HT29 colon 78.4% | SNB-75 CNS 58% | SNB-19 CNS 39.6% | U251 CNS 75.8% | PC-3 prostate 46.4% | SK-MEL-5 melanoma 45.9% | UACC-62 melanoma 93.3% | LOX IMVI melanoma 105% | SK-MEL-28 melanoma 66.8% | SK-MEL-2 melanoma 83.7% | EKVX NSCLC 78.8% | SN12C renal 47.8% | TK-10 renal 63.4% | ACHN renal 87.5% | A498 renal 28.5% | CCRF-CEM leukemia 13.2%

COc1ccc(/C=C(/C)c2ccc3ccc(OC)cc3[o+]2)c(O)c1
active: LOX IMVI melanoma -15.8%
inactive: HCT-15 colon 22.5% | HT29 colon 44.7% | SNB-75 CNS 85.6% | SNB-19 CNS 82.4% | U251 CNS 84.6% | PC-3 prostate 41.7% | SK-MEL-5 melanoma 61.6% | UACC-62 melanoma 50.9% | SK-MEL-28 melanoma 96% | SK-MEL-2 melanoma 94.3% | EKVX NSCLC 55.8% | SN12C renal 85.5% | UO-31 renal 69.4% | TK-10 renal 174% | ACHN renal 70.2% | A498 renal 110% | CCRF-CEM leukemia 11.2% | MOLT-4 leukemia 34.7%
